# In all, about 360,000 compounds went through this assay and about 4,600 (1.3%) were called active.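 The calls were made as follows: active = percent inhibition above its own plate's cutoff, namely the mean of that plate's compound wells plus 3 SD; inactive = the rest.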 The sample as a whole holds a higher share of actives than the screen did.
# Biological target: Muscarinic acetylcholine receptor M1 (Homo sapiens) (UniProt P11229)
# Assay: CHRM1 blockers of acetylcholine calcium response – CHO-K1 cells, Fluo-8 calcium fluorescence, 1536-well, primary screen (AID 588852);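 also: peak over basal fluorescence ratio during 140 s after agonist addition; 0% = ACh EC80 plus DMSO and 100% = DMSO alone without agonist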
# Settings: CHO-K1 hM1, Fluo-8 calcium fluorescence, ACh EC80 antagonist; at 3 µM; hits give high values
# Chain of Muscarinic acetylcholine receptor M1 (Homo sapiens) (P11229 whole entry, looked up): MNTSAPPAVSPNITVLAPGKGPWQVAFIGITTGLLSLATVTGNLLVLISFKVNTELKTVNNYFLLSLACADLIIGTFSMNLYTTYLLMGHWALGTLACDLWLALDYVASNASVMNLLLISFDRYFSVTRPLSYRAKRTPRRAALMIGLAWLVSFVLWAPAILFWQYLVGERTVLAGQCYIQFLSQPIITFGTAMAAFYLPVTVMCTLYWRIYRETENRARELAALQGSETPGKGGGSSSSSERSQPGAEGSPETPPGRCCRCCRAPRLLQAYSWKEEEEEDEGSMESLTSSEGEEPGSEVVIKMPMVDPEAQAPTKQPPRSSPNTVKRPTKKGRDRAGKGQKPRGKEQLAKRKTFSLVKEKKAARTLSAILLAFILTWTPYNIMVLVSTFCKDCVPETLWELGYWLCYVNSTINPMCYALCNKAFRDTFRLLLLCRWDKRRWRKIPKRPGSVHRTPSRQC
row,SMILES,inhibition
1,C[C@@H]1CN([C@H](C)CO)C(=O)c2cc(-c3ccc(F)cc3)cnc2O[C@H]1CN(C)C(=O)c1ccc(F)cc1,-3.76% (inactive)
2,CC(C)(C)NC(=O)COc1ccc(CNc2ccc3[nH]c(=O)[nH]c3c2)cc1,-1.62% (inactive)
3,COc1cccc(CNc2nc(NCc3ccccc3OC)nc3ccsc23)c1,24.1% (inactive)
4,COc1ccc(OCCNS(=O)(=O)Cc2ccccc2)cc1,-0.06% (inactive)
5,CC(C)NC(=O)NCCCCCCS(C)=O (configuration not stated),-12% (inactive)
6,C=CCn1c(=O)c2ccccc2n2c(SCC(=O)N3CCCc4ccccc43)nnc12,10.1% (inactive)
7,Cc1ccccc1NC(=S)NC(=O)Cc1ccc(Cl)cc1,14.3% (inactive)
8,COc1cc(CCN=Cc2ccccc2O)c([N+](=O)[O-])cc1OC,1.04% (inactive)
9,O=C(CN1CCCCCC1)N1c2ccccc2Sc2ccc(C(F)(F)F)cc21,102% (active)
10,CCN1C(=O)[C@@H]2[C@@H]3CN(S(=O)(=O)c4ccccc4C)[C@@H](c4ccc(Cl)cc4)[C@@H]3C(=O)C[C@@H]2C1=O,4.67% (inactive)
11,CCC1=Nc2cc(C(=O)NCCCN3CCOCC3)ccc2Sc2ccc(Br)cc21,1.43% (inactive)
12,O=C(CN1C(=O)/C(=C\c2ccc(C(F)(F)F)cc2)Sc2ccccc21)NCc1ccco1,13.9% (inactive)
13,CC(=O)Nc1ccc(OC(=O)COc2ccc(Br)cc2)cc1,1.05% (inactive)
14,CC(=O)C1=CCC(c2ccccc2)N(S(=O)(=O)c2ccc(C)cc2)C1 (configuration not stated),-10.8% (inactive)
15,O=C(NC(c1ccc(-c2ccccc2)cc1)c1cnccn1)C1CCN(CCOc2ccc(Cl)cc2Cl)CC1 (configuration not stated),-16.7% (inactive)
16,Cc1cccc(CSc2nc3c(c(=O)n2C)SCC3)c1,55.3% (active)
17,Cn1nnnc1SCC(=O)N1CCN(C(c2ccccc2)c2ccccc2)CC1,-2.38% (inactive)
18,Cc1cc2cc(CNC(=O)c3ccc(S(=O)(=O)N4CCOCC4)cc3)ccc2[nH]1,59.4% (active)
19,Cc1ccc(NC(=O)CN(C)C(=O)c2cccc(S(=O)(=O)N3CCCC3)c2)cc1,-6.53% (inactive)
20,O=C1NC(O)CCN1C1CC(O)C(CO)O1 (configuration not stated),4.13% (inactive)
21,CCc1noc(C)c1C(=O)N1CCCSC1=Nc1ccccc1OC,3.24% (inactive)
22,CN1C(=O)c2ccc(NC(=O)c3c(F)c(F)c(F)c(F)c3F)cc2C1=O,-10% (inactive)
23,CC(C)CN(C(=O)c1ccc2c(c1)OCO2)C1CCS(=O)(=O)C1 (configuration not stated),6.67% (inactive)

row,SMILES,inhibition
1,O=C(Nc1ccc2c(c1)OCCO2)C(C1CC1)N1CCC(Cc2ccccc2)CC1 (configuration not stated),34.6% (inactive)
2,COc1cccc(/C=N/Nc2cc(C)nc(-c3ccccc3O)n2)c1O,37% (active)
3,CC(=O)N1C[C@@H](CO)[C@@H](N(C)C(=O)c2ccco2)C[C@H]1c1ccccc1,30.9% (inactive)
4,CC(=O)Nc1ccc(C(=O)CSc2nnc(Cc3ccccc3)o2)cc1,-12.2% (inactive)
5,CN(C)CCCO/N=C(\c1ccccc1)c1ccncc1,34.6% (active)
6,COc1ccc(NC(=O)N2CCC(Cc3ccccc3)CC2)cc1,-2.81% (inactive)
7,COc1cc(NC(=O)c2cc(-c3ccc(F)cc3OC(C)C)n[nH]2)cc(OC)c1OC,8.53% (inactive)
8,O=C(c1ccc(N2CCOCC2)c([N+](=O)[O-])c1)N1CCN(c2ccccc2F)CC1,-20.3% (inactive)
9,CC(=O)c1ccc(N2CCN(C(=O)c3ccc4nc[nH]c4c3)CC2)cc1,-1.75% (inactive)
10,CCc1nc2c(OCc3ccc(Cl)cc3Cl)cccn2c1N(C)C(=O)C(C)C,2.38% (inactive)
11,COc1cccc(C(=O)OCC(=O)c2[nH]c(C)c(C(C)=O)c2C)c1,8.52% (inactive)
12,COC(=O)C1=C(C)N(C)C(=O)NC1c1ccc([N+](=O)[O-])o1 (configuration not stated),0.09% (inactive)
13,CCSc1nc2sc3c(c2c(=O)[nH]1)CC(C)(C)OC3,-5.74% (inactive)
14,C/C(=N\NC(=O)NC1CCCCC1)c1ccc(OC(F)F)cc1OC(F)F,3.51% (inactive)
15,Cc1ccc(C)c(N2CCN(C(=O)CCCn3c(=O)c4cccn4c4cccnc43)CC2)c1,-0.03% (inactive)
16,CCn1ccnc1CNC(=O)CC1C(=O)NCCN1CCCc1ccccc1 (configuration not stated),-10.2% (inactive)
17,COc1ccc(S(=O)(=O)NCCOc2ccccc2)cc1F,-7.76% (inactive)
18,Cc1cccc(OCC(=O)OCC(=O)Nc2ccc(Cl)cn2)c1,-3.17% (inactive)
19,CN(C)S(=O)(=O)N1CCC(Oc2cccc(C(=O)NCCCC3CCCC3)c2)CC1,26.7% (inactive)
20,C=CCSc1nsc(NC(=O)Nc2cccc(C(C)=O)c2)n1,38.7% (active)
21,CC(OC(=O)c1ccc(NC(=O)CC#N)cc1)C(=O)Nc1ccc(S(=O)(=O)N2CCCC2)cc1 (configuration not stated),32.6% (inactive)
22,CSCCNCc1cn(-c2ccc(F)cc2F)nc1-c1ccccc1C,-13.6% (inactive)
23,CCOc1ccc2[nH]c(=O)c(CN(CCCO)S(=O)(=O)c3ccc(F)cc3)cc2c1,-1.99% (inactive)

row,SMILES,inhibition
1,COc1ccc(CNC(=O)C(c2ccc(O)cc2)N(Cc2ccco2)C(=O)c2snc(C(N)=O)c2N)cc1 (configuration not stated),34.8% (active)
2,O=C(NC1CC1)C1=C[C@H](c2coc3ccccc3c2=O)C[C@H](OCCCCO)O1,-2.15% (inactive)
3,CCc1ccc(CN(C)C(C)C(=O)Nc2ccc(S(=O)(=O)N3CCCC3)cc2)cc1 (configuration not stated),88.9% (active)
4,CC(O)(c1cccc(F)c1)c1nc(-c2ccc3c(c2)OCO3)cs1 (configuration not stated),1.89% (inactive)
5,CCCCNC(=O)c1nc(C2CCN(S(=O)(=O)c3ccc(F)c(F)c3)CC2)oc1-c1cccc(C(F)(F)F)c1,-12% (inactive)
6,O=C(c1ccco1)N1CCN(CCOc2ccccc2)CC1,-9.86% (inactive)
7,C=C1C(=O)[C@]23C[C@H]1CCC2[C@@]1(C)C(C[C@@H]3O)[C@](C)(C(=O)O)CC[C@@H]1O (some centres not stated),-14.8% (inactive)
8,CNC[C@H]1OCc2cnnn2CCCC(=O)N([C@H](C)CO)C[C@@H]1C,-31.6% (inactive)
9,CCOc1ccc(CCN2C(=S)N([C@@H](CC(C)C)CN3CCC[C@@H]3CN3C(=S)NC[C@@H]3Cc3ccc(O)cc3)C[C@@H]2Cc2ccc(O)cc2)cc1,-5.61% (inactive)
10,CC(C)C1C(=O)N(Cc2cn(CCC3OCCO3)nn2)CCS(=O)(=O)N1Cc1ccc(-c2ccccc2C(F)(F)F)cc1 (configuration not stated),-16.4% (inactive)
11,CCN(CC(=O)NC(C)C)C(=O)c1cc(S(=O)(=O)N2CCCCC2)ccc1N1CCCCC1,-0.72% (inactive)
12,COc1ccc(-c2cc(C(=O)n3cnc4ccccc43)c3ccccc3n2)cc1,-11.1% (inactive)
13,O=S(=O)(c1cccc(Cn2nnc(-c3ccc(F)cc3)n2)c1)N1CCOCC1,27.1% (active)
14,COCCCNC(=O)CN1C(=O)CSc2ccc(S(=O)(=O)N3CCOCC3)cc21,-6.65% (inactive)
15,CCOC(=O)c1ccc(N2C(=O)CC(N3CCN(C(=O)c4ccccc4)CC3)C2=O)cc1 (configuration not stated),-7.68% (inactive)
16,COc1ccc(OC)c(C(=O)NC2CCCc3c2cnn3-c2cc(C)cc(C)c2)c1 (configuration not stated),-5.27% (inactive)
17,CN(C)c1cc[n+](Cc2ccccc2)cc1,21.7% (inactive)
18,CCOC(=O)[C@H]1[C@H]2COc3cc(OC)ccc3[C@@H]2N2C(=O)CN(Cc3ccc(Cl)cc3)C(=O)[C@@]12C,-8.3% (inactive)
19,CCC(=O)c1ccc(N2CCN(C(=O)c3cc([N+](=O)[O-])ccc3F)CC2)c(F)c1,11.9% (inactive)
20,CCN1CN(Cc2ccccc2)CNC1=S,0.26% (inactive)
21,Cc1nc2ccc(C(=O)N(C)CC3CCCN(CCc4ccc(Cl)cc4)C3)cc2[nH]1 (configuration not stated),17.1% (inactive)
22,CCCCN1C(=O)/C(=C2/C=CC=CN2C)SC1=S,37.9% (active)
23,COc1ccc(S(=O)(=O)Nc2cc(C)on2)cc1NC(C)=O,-12.3% (inactive)

row,SMILES,inhibition
1,COc1ccc(-c2[nH][nH]c(=O)c2NC(=O)c2ccc([N+](=O)[O-])cc2)cc1,-25% (inactive)
2,CCCC1=Nc2cc(C(=O)NCc3ccco3)ccc2Sc2ccccc21,13.6% (inactive)
3,C[C@H]1CN([C@@H](C)CO)C(=O)CCCn2nncc2CO[C@@H]1CN(C)Cc1ccc(Oc2ccccc2)cc1,35.8% (active)
4,CSc1ncccc1C(=O)NCC(c1ccco1)N1CCCCC1 (configuration not stated),34.8% (active)
5,Cc1nc(-c2nnc(SCC(=O)Nc3cc(C(F)(F)F)cc(C(F)(F)F)c3)n2C)cs1,-3.69% (inactive)
6,COc1ccccc1N(CC(=O)Nc1c(C)n(C)n(-c2ccccc2)c1=O)S(=O)(=O)c1ccccc1,-20.5% (inactive)
7,CCCCCn1c(=O)[nH]c2cc(C(=O)NCCCN3CCCCC3C)ccc2c1=O (configuration not stated),27.5% (active)
8,COc1ccc(-c2ccc(C(=O)NCCN3CCOCC3)c3occc23)c(C)c1,1.54% (inactive)
9,Cc1cc(C)cc(OCC(=O)Nc2ccc(N3CCOCC3)cc2N2CCOCC2)c1,0.26% (inactive)
10,OCCC1CN(Cc2ccc3nsnc3c2)CCN1C1CCCC1 (configuration not stated),45.8% (active)
11,COc1ccc(C(=O)NN2C(=O)C3C(c4ccccc4)C=CC(c4ccccc4)C3C2=O)cc1 (configuration not stated),27.3% (active)
12,COC(=O)c1ccc(CN2CCC(CO)(Cc3ccc(OC)cc3)CC2)cc1,53.5% (active)
13,COc1ccc(-c2cc(C(=O)N(C)Cc3ccc(OC)c(OC)c3OC)c3ccccc3n2)cc1OC,41.5% (active)
14,COc1ccccc1CNC(=O)Cn1c(=O)oc2cc(Cl)ccc21,-12.3% (inactive)
15,CN(Cc1ccc(F)cc1)C(=O)COc1ccc2ccccc2c1,24.7% (active)
16,Cc1ccc(S(=O)(=O)NCC(=O)N(CC(=O)NCC2CCCO2)c2cccc(F)c2)cc1 (configuration not stated),-7.09% (inactive)
17,CC(C)(c1ccccc1)c1ccc(OCCN2CCCC2)cc1,8.05% (inactive)
18,Cc1ccccc1NC(=O)CSC1=NCCN1,-2.31% (inactive)
19,COc1ccc(C2CC(c3cccs3)=NN2C(=O)CSc2nnc(N)s2)cc1OC (configuration not stated),48.8% (active)
20,O=C(NCCCO)c1cc2c([nH]c3ccccc32)c(-c2ccc(F)cc2)n1,1.06% (inactive)
21,CSCCC(NC(=O)COc1ccccc1)C(=O)Nc1ccc(C)cc1 (configuration not stated),-7.4% (inactive)
22,OC[C@@H]1CN(Cc2ccc(-c3ccccc3)cc2)C[C@H](n2cnc3c(NC4CCCC4)ncnc32)O1,32% (active)
23,COc1ccc(NC(=O)C2Cc3c(-c4ccc5c(c4)OCO5)ccnc3O2)cn1 (configuration not stated),-14.1% (inactive)

# Source: PubChem BioAssay AID588852 (The Scripps Research Institute Molecular Screening Center, 2011)
